Laboratory results published in ChEMBL document CHEMBL1201862, “PubChem BioAssay data set” (2004).
Hit rate of the full screen: of about 400,000 compounds, about 2,100 (0.53%) were called active. Not shown: some 14% with an inconclusive outcome. How the calls were made is not given here. The entries come from a sample that favours actives as a whole.

target: Ataxin-2 (Homo sapiens) (UniProt Q99700); assay: qHTS for Inhibitors of ATXN expression.; format: functional
Sequence (Q99700 whole entry): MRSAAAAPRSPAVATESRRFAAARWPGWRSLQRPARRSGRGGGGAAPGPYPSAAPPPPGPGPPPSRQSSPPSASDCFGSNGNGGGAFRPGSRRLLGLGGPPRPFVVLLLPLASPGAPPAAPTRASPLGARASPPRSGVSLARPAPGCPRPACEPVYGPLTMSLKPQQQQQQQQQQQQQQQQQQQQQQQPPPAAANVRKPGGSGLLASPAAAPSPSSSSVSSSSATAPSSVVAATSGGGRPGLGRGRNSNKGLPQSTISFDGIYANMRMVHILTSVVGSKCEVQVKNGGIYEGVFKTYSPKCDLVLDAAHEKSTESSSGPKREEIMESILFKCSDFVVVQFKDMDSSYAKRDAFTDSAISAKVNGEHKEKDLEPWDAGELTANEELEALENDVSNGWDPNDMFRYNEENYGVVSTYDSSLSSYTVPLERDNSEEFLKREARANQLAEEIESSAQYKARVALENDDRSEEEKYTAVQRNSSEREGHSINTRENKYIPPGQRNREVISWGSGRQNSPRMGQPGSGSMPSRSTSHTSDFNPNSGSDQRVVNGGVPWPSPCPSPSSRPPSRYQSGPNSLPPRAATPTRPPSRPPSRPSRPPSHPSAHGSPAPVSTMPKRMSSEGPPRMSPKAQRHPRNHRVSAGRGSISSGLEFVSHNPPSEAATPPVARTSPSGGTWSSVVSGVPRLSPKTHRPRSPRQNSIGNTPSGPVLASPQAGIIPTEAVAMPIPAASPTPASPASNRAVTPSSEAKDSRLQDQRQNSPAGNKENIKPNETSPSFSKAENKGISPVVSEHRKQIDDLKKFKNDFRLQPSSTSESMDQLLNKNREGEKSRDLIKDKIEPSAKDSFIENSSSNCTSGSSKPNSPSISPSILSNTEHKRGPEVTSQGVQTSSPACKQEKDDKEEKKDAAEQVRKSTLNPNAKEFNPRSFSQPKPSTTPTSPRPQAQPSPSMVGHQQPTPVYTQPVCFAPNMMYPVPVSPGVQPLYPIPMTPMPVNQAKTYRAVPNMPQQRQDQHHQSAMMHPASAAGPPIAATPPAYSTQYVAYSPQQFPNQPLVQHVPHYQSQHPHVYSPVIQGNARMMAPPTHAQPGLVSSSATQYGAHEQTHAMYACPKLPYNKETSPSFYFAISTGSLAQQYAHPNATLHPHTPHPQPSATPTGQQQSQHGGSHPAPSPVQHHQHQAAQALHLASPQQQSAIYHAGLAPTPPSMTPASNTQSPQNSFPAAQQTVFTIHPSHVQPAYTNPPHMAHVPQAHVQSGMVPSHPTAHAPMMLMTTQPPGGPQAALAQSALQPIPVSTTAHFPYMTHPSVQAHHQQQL

| Structure (SMILES) | Potency |
| --- | --- |
| CCOC(=O)N1CCN(C(=O)c2cn(CC)c3ccc(S(=O)(=O)N4CCCCC4)cc3c2=O)CC1 | inactive |
| COc1cc(NC(=O)CN2CCN(S(=O)(=O)/C=C/c3ccccc3)CC2)cc(OC)c1OC | inactive |
| CN(C)C(=S)N=Nc1[nH]c2ccccc2c1O | 1.12 µM (active) |
| O=C(O)c1ccc2nc(-c3ccco3)c(-c3ccco3)nc2c1 | inactive |
| NC1=Nc2cccc3cccc1c23 | inactive |
| CCc1cccc2cc3c(N)c(C(=O)Nc4ccc(S(=O)(=O)N5CCCC5)cc4)sc3nc12 | inactive |
| O=C(CNC(=O)c1ccc(Br)o1)NCC1CCCCC1 | inactive |
| NC(=S)c1cc2ccc(O)cc2oc1=O | inactive |
| COc1cccc2c1C(=O)C=C(C)C2=O | inactive |
| CC(C)c1ccc(C2=CC(c3cccc(Cl)c3)n3ncnc3N2)cc1 (centres undefined) | inactive |
| COc1ccccc1N1CCN(C(=O)C2CCN(S(=O)(=O)c3ccccc3F)CC2)CC1 | inactive |
| CCCCCCNC(=O)OC12CN(C(=O)OC(C)C)N(C(=O)OC(C)C)CC1(O)CN(S(=O)(=O)c1ccc(C)cc1)C2 (centres undefined) | 25.1 µM (active) |
| O=C(COC(=O)c1cnc(Cl)c(Cl)c1)c1ccc(F)cc1 | inactive |
| CCOc1ccccc1N(C)C(=O)c1cc2c(=O)n(CC)c3ccccc3c2s1 | 39.8 µM (active) |
| CC(=O)NN1C(=O)c2ccc3c4c(ccc(c24)C1=O)C(=O)N(NC(C)=O)C3=O | 25.1 µM (active) |
| CCCC/C=C1/CCC(CN(C)C)C1=O (centres undefined) | 37.7 µM (active) |
| COc1ccc(C(=O)/C=C/Sc2nc3ccccc3o2)cc1 | 39.8 µM (active) |
| CCN(CC(=O)Nc1cc(Cl)ccc1C)C(=O)C1CCCCC1 | inactive |
| O=C(O)CSCC(=O)NCc1csc2ccc(Cl)cc12 | inactive |
| Cn1cc(C(=O)CCl)c2ccccc21 | 35.5 µM (active) |
| COC(=O)Cc1cc(=O)oc2c(C)c(O)ccc12 | inactive |
| COc1ccc(/C=N/NC(=O)c2[nH]c3ccc(Cl)cc3c2-c2ccccc2)c(C(=O)O)c1OC | inactive |

| Structure (SMILES) | Potency |
| --- | --- |
| Oc1ccc(NCc2cccs2)cc1 | inactive |
| COc1cccc2c(=O)c3c(cnn3C)n(C)c12 | inactive |
| COc1ccc(C2c3[nH]c4ccccc4c3CCN2CCCn2cccn2)c(C)c1C (centres undefined) | inactive |
| CCCCn1c(=O)[nH]c2nc3cc(N)ccc3nc2c1=O | inactive |
| CCc1ccc(OCC(=O)NC(N=C(S)Nc2ccc(Cl)cc2)C(Cl)(Cl)Cl)cc1 (centres undefined) | 39.8 µM (active) |
| Cc1ccc(OCC(=O)Nc2ccc(S(=O)(=O)NC3=NCCCCC3)cc2)cc1 | inactive |
| CCCCCCc1cc2cc(C(=O)NC)c(=N)oc2cc1O | inactive |
| CCCc1c(-c2ccc(Cl)cc2)ncn1Cc1ccccc1OC | 44.7 µM (active) |
| O=C(CCl)/N=c1\sccn1Cc1ccccc1Cl | 31.6 µM (active) |
| CN1C(=O)/C(=N\CCc2ccccc2)c2c3ccccc3c(O)c3cccc1c23 | inactive |
| O=C(NC1=NCCS1)c1cc(-c2ccc(-c3ccccc3)cc2)nc2ccccc12 | inactive |
| CCc1c(O)nc2c(c(C)nn2-c2ccccc2)c1C | inactive |
| NC(=O)c1c(NC(=O)C2COc3ccccc3O2)sc2c1CCN(Cc1ccccc1)C2 (centres undefined) | inactive |
| O=C(NCCCn1ccnc1)c1ccc(-c2ccccc2)cc1 | inactive |
| Nc1ccc2[nH]c(-c3ccc(-c4nc5cc(N)ccc5[nH]4)cc3)nc2c1 | inactive |
| OC(CN1CCN(C(c2ccccc2)c2ccccc2)CC1)c1ccc(Br)cc1 (centres undefined) | inactive |
| CCN1CCSc2ccc(C(=O)NCc3ccccc3F)cc21 | inactive |
| Cc1cccc(C2=NN(c3ccccc3)[C@H](CO)[C@H]2c2ccc(Cl)cc2)c1 | inactive |
| CC(C)c1ccc(-n2nc3ccc(N)cc3n2)cc1 | inactive |
| O=C(O)c1ccc(N/N=C/c2ccc(-c3ccc(Cl)cc3Cl)o2)cc1 | inactive |
| CCOC(=O)c1cc2c(=O)n3ccccc3nc2n(Cc2ccco2)/c1=N\C(=O)c1cccc(Br)c1 | inactive |
| COc1ccc(-n2nc3ccc(N)cc3n2)cc1 | inactive |

| Structure (SMILES) | Potency |
| --- | --- |
| COC(=O)C1=CN(Cc2ccc(OC)c(OC)c2)C=C(C(=O)OC)C1c1cccc(OC)c1OC | inactive |
| COc1ccc(C)cc1NCc1ccc([N+](=O)[O-])cc1 | inactive |
| COc1ccc(NC(=O)c2cc3c(Cl)nc4ccccc4c3s2)cc1OC | 35.5 µM (active) |
| Cc1c2ccccc2nc2c(F)c(NC(C)C)c(F)c(F)c12 | inactive |
| O=C(Nc1nnc(-c2cccs2)o1)c1cccc(Oc2ccccc2)c1 | 28.2 µM (active) |
| Cc1cc(/C=C2\C(=N)N3N=C(c4ccco4)SC3=NC2=O)c(C)n1Cc1ccccc1 | inactive |
| CC(C)N=C(S)NN=C1c2ccccc2-c2ccccc21 | inactive |
| CC(C)(C)c1cc2ncnc(N3CCCCC3)c2s1 | inactive |
| C=C(C)COc1ccc(-c2n[nH]cc2-c2ccc(OC)c(OC)c2)c(O)c1 | 44.7 µM (active) |
| COc1ccccc1-c1noc(CSc2nnc(Cc3ccccc3)n2-c2ccc(C)c(C)c2)n1 | 35.5 µM (active) |
| Cc1ccc(-c2cc(C(=O)OCC(=O)N(C)C3CCS(=O)(=O)C3)c3ccccc3n2)o1 (centres undefined) | inactive |
| COc1ccc(NC(=O)c2ccc(NC(=O)CCS(=O)(=O)c3cccs3)cc2)cc1Cl | 39.8 µM (active) |
| CCOc1ccc2nc(N3C(=O)CNC3=S)sc2c1 | 39.8 µM (active) |
| COc1ccc(NC(=O)c2cc3ccccc3cc2O)cc1 | inactive |
| CN(C)CCCN=C(S)Nc1ccc(Oc2ccccc2)cc1 | inactive |
| CC(=O)Nc1ccc(-c2ccnc(-c3ccc(NC(C)=O)cc3)n2)cc1 | inactive |
| COc1ccccc1NC(=O)C(C)Sc1nccn1C (centres undefined) | inactive |
| O=S(=O)(NCCc1cccs1)c1ccc(Br)cc1 | inactive |
| CCOC(=O)c1cc2c(=O)n3cccc(C)c3nc2n(Cc2ccco2)/c1=N/C(=O)c1ccccc1 | inactive |
| Cc1ccc2nc(-c3ccccc3)c(Cc3cccc(F)c3)n2c1 | 31.6 µM (active) |
